Results on 27 molecules are retold here after PubChem BioAssay (NCATS).

Records with an inconclusive call do not appear. Unmarked numbers belong to inactive results. Active and inactive are the calls of the source. Calls follow the shape of the dose curve; as a rule, active = well fitted curve in the direction sought with a large enough effect; inconclusive = small, poorly fitted or top-dose-only effect, or another doubt; inactive = no such curve, though single readings can be large; an effect the other way counts as inactive or inconclusive.

Experiment [1] in a line: qHTS for Inhibitors of Plasmodium falciparum (DD2) proliferation (AID 504314). Also: potency is read from the fitted curve at half-maximal effect. An outline of the steps:
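Fluorescence read-out (ex 485/em 535 nm) of SYBR Green-stained parasite DNA quantifies intraerythrocytic growth. Cultures at 0.3% parasitemia and 2.5% hematocrit were treated for 72 h; data normalized to DMSO and 0.29 uM artemisinin wells.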
A general note: Quantitative high-throughput screening tests each substance at several concentrations.

The nature of experiment [2]: qHTS for Inhibitors of Plasmodium falciparum (GB4) proliferation (AID 504315). Also: nearly all actives have a fitted effect of over 50% in size. Also: potency is read from the fitted curve at half-maximal effect. In a few lines: (§1)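 Erythrocytes infected with P. falciparum line (0.3% parasitemia, 2.5% hematocrit final) incubated with compounds 72 h at 37 °C, 5% CO2; SYBR Green lysis buffer added, fluorescence read next day. Normalized to 0.29 uM artemisinin and DMSO.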
A short description of experiment [3]: qHTS for Inhibitors of Plasmodium falciparum (7G8) proliferation (AID 504316). Also: nearly all actives have a fitted effect of over 65% in size. Also: potency is read from the fitted curve at half-maximal effect. An outline of the steps: as §1
The nature of experiment [4]: qHTS for Inhibitors of Plasmodium falciparum (CP250) proliferation (AID 504320). In a few lines:
as §1

The nature of experiment [5]: qHTS for Inhibitors of Plasmodium falciparum (HB3) proliferation (AID 504318). Also: nearly all actives have a fitted effect of over 60% in size. An outline of the steps: as §1

With `COC/C=C/C1=CC2=CC(=O)C(C)(OC(=O)c3cnc4ccccc4n3)C(=O)C2=CN1CCCCO` (stereo not given), the Potency result in experiment [1], in experiment [2], in experiment [3] and in experiment [4] was “inactive” each time.

`COC/C=C/C1=CC2=CC(=O)C(C)(OC(=O)c3cnc4ccccc4n3)C(=O)C2=CN1CCOC` (stereo not given): the Potency entry in experiment [1], in experiment [2], in experiment [3], in experiment [5] and in experiment [4] was “inactive” throughout.

Consider `C=CCN1c2ccccc2[C@]23C[C@@H](C(=O)OC)N(C(C)=O)C2=NC(C(=O)OC)=C(C(=O)OC)[C@H]13`, for which the Potency result in experiment [1], in experiment [2], in experiment [3], in experiment [5] and in experiment [4] was “inactive” in each case.

As for `CCOC(=O)CN1C(=O)N[C@@H](c2cccc(C(F)(F)F)c2)[C@H](C(=O)OC)[C@H]1C`, the Potency entry in experiment [1], in experiment [2], in experiment [3], in experiment [5] and in experiment [4] was “inactive” in each case.

For the molecule `CCCCC1=CC2=CC(=O)C(C)(OC(=O)CC)C(=O)C2=CN1c1ccccc1` (stereo not given), the Potency result in experiment [1], in experiment [2], in experiment [3] and in experiment [4] was “inactive” in each case.

For the molecule `COC(=O)CCC(=O)OC1(C)C(=O)C2=CN(C(CO)CO)C(c3ccc(OC)cc3)=CC2=C(Br)C1=O` (stereo not given), the Potency result in experiment [1], in experiment [2], in experiment [3], in experiment [5] and in experiment [4] was “inactive” each time.

On to `CCOC(=O)CN1C(=O)N[C@@H](CCc2ccccc2)[C@@H](C(=O)OC)[C@H]1C`, for which the Potency result in experiment [1], in experiment [2], in experiment [3], in experiment [5] and in experiment [4] was “inactive” throughout.

Take `COc1cc2c(cc1OC)[C@@H]1O[C@](CCCCN3C(=O)c4ccccc4C3=O)(C2)Oc2cc(C)n(-c3ccccc3)c(=O)c21`: the values for the Potency in experiment [1] and in experiment [2] were 1.69 µM (active) and 1.35 µM (active), respectively.

As to `COC(=O)[C@]1(C)C=C[C@@H](C)[C@H](c2ccccc2Br)N1C(=O)C(F)(F)F`, the Potency result in experiment [1], in experiment [2], in experiment [3], in experiment [5] and in experiment [4] was “inactive” each time.

Consider `CCCCC1=CC2=CC(=O)C(C)(OC(=O)CC)C(=O)C2=CN1c1ccc(OC)cc1` (stereo not given), for which the Potency entry in experiment [1], in experiment [2], in experiment [3], in experiment [5] and in experiment [4] was “inactive” throughout.

Consider `COC(=O)CCC(=O)OC1(C)C(=O)C=C2C=C(C3CC3)N(C3CCCCC3)C=C2C1=O` (stereo not given), for which the Potency result in experiment [1], in experiment [2], in experiment [3], in experiment [5] and in experiment [4] was “inactive” each time.

Consider `CCCCC1=CC2=CC(=O)C(C)(OC(=O)CC)C(=O)C2=CN1CCc1c[nH]c2ccccc12` (stereo not given), for which the Potency entry in experiment [1], in experiment [2], in experiment [3], in experiment [5] and in experiment [4] was “inactive” in each case.

Turning to `CCCCC1=CC2=C(c3ccco3)C(=O)C(C)(OC(=O)c3ccc(OC)cc3)C(=O)C2=CN1CCOC` (stereo not given), the Potency result in experiment [1], in experiment [2], in experiment [3] and in experiment [4] was “inactive” each time.

Consider `COC(=O)C1=C(C(=O)OC)[C@@H]2Nc3ccccc3[C@@]23C[C@@H](C(=O)OC)N(C(=O)c2cc(C)oc2C)C3=N1`, for which the Potency entry in experiment [1] and in experiment [4] was “inactive” throughout. Moreover, the Potency in experiment [3] was 1.69 µM (active).

As for `COC(=O)CCC(=O)OC1(C)C(=O)C=C2C=C(C3CC3)N(CCc3ccccn3)C=C2C1=O` (stereo not given), the Potency result in experiment [1] and in experiment [5] was “inactive” each time.

Consider `C=CCN1c2ccccc2[C@]23C[C@@H](C(=O)OC)N(S(=O)(=O)c4cccs4)C2=NC(C(=O)OC)=C(C(=O)OC)[C@H]13`, for which the Potency result in experiment [1], in experiment [5] and in experiment [4] was “inactive” in each case.

Consider `COC(=O)CC1c2ccccc2C=C(/C=C/c2ccc3c(c2)OCO3)N1C(=O)OC` (stereo not given), for which the Potency result in experiment [1] and in experiment [4] was “inactive” throughout.

Regarding `O=C(NS(=O)(=O)c1ccc(F)cc1)O[C@@H]1C(=O)c2cc(Br)ccc2O[C@H]1c1ccc2c(c1)OCO2`, the Potency result in experiment [1], in experiment [3] and in experiment [4] was “inactive” throughout.

Regarding `COC(=O)CCC(=O)OC1(C)C(=O)C2=CN(C3CCCC3)C(c3ccc(OC)cc3)=CC2=C(Br)C1=O` (stereo not given), the Potency result in experiment [1], in experiment [3] and in experiment [4] was “inactive” in each case.

For the molecule `COC(=O)[C@@H](NC(=O)N1CCc2nc(COc3ccccc3)c3c(c2C1)CO[C@@H](C)C3)C(C)C`, the Potency entry in experiment [1] and in experiment [4] was “inactive” each time. In experiment [3], the Potency is 1.69 µM (active).

In the case of `COC(=O)C1=C(C(=O)OC)[C@@H]2N(C)c3ccc(OC)cc3[C@@]23C[C@@H](C(=O)OC)N(S(=O)(=O)c2ccc(C(F)(F)F)cc2)C3=N1`, the Potency result in experiment [1] and in experiment [4] was “inactive” throughout.

In the case of `CC#CCN1c2ccccc2[C@]23C[C@@H](C(=O)OC)N(S(=O)(=O)c4ccc([N+](=O)[O-])cc4)C2=NC(C(=O)OC)=C(C(=O)OC)[C@H]13`, the Potency result in experiment [1] and in experiment [4] was “inactive” throughout.

For the molecule `CCOC(=O)CCCNC(=O)N1CCc2nc(-c3ccc(OC)cc3C)c3c(c2C1)CO[C@@H](c1ccccc1)C3`, the Potency result in experiment [1] and in experiment [4] was “inactive” each time. The Potency in experiment [3] is 1.69 µM (active).

Turning to `CCOC(=O)CN1C(=O)N[C@@H](c2cccc(C(F)(F)F)c2)[C@@H](C(=O)OC)[C@H]1C`, the Potency entry in experiment [1] and in experiment [4] was “inactive” each time.

For the molecule `CCCCc1nc2c(c3c1C[C@H](C)OC3)CN(S(=O)(=O)c1ccc(Cl)c3nonc13)CC2`, the Potency result in experiment [1], in experiment [3] and in experiment [4] was “inactive” in each case.

For the molecule `COC(=O)N1C(/C=C/C=C/c2ccc(OC)cc2)=Cc2ccccc2C1CC(C)=O` (stereo not given), the Potency entry in experiment [1] and in experiment [4] was “inactive” throughout.

`CCCCc1nc2c(c3c1C[C@H](C)OC3)CN(C(=O)NCCCC(=O)OCC)CC2`: the Potency entry in experiment [1], in experiment [5] and in experiment [4] was “inactive” in each case.
